Source: PubChem BioAssay (National Center for Advancing Translational Sciences (NCATS))
G9a inh = blocks human histone lysine methyltransferase G9a; Q96KQ7; G9a H3K9 monomethylation, AlphaScreen, 2 h; AID 504332; Potency, µM (titrated, usually from 102 µM), inactives show top-dose activity, negative = inhibition, hits mostly inhibitors; hit rate 8.8% among 350,000; further: on the % scale 0 is the no-effect control and ±100 the full control effect; nearly all actives have a fitted effect of over 75% in size
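Using a bead-based AlphaScreen, monomethylated H3K9 product from 2 h room-temperature reactions (G9a 20 nM, peptide 500 nM, SAM 20 uM) was detected with 0.5 ug/mL rabbit anti-H3K9me1 antibody.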
HP1b chromo inh = blocks HP1-beta chromodomain binding to methylated histone tails; Potency, µM (top dose mostly 114 µM), without a hit: at the top dose activity change, negative = inhibition, hits mostly inhibitors; AID 540317; P83916; hit rate 0.56% among 390,000; AlphaScreen HP1-beta / biotin-H3K9me3 peptide binding; further: nearly all actives have a fitted effect of over 70% in size
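AlphaScreen: HP1-beta (50 nM) preformed 30 min with biotin-H3(1-18)K9me3 peptide (50 nM) in PBS pH 7.4, 0.01% Tween-20. Compound added for 30 min at RT, then streptavidin donor/nickel chelate acceptor beads (10 ug/mL) for 30 min.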
Sfp inh = inhibitors of Bacillus subtilis Sfp phosphopantetheinyl transferase; Q9F4F7; Biochemical Sfp PPTase activity, qHTS; Potency, µM, for the others: largest response in the series, negative = inhibition, hits mostly inhibitors; hit rate 3.5% among 310,000; AID 1490;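 further: the enzyme is Sfp with the accession as filed and its product quenches rhodamine fluorescence; 0% = enzyme reaction without inhibitor and -100% = no enzyme wells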
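Fluorescence-quenching assay: 15 nM Sfp-PPTase preincubated 15 min at room temperature with compound, then 5 uM rhodamine-CoA and 12.5 uM BHQ-2-labelled YbbR peptide added. Fluorescence (ex 525/em 598 nm) read at start and after 30 min; difference gives rate.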
BAZ2B inh = blocks human BAZ2B; Q9UIF8; AlphaScreen BAZ2B-H3K14Ac peptide displacement; AID 504333; Potency, µM (highest dose often 114 µM), for inactives: at the highest dose activity change, negative = inhibition, actives largely listed as inhibitors; hit rate 4.4% among 360,000; further: on the % scale 0 is the no-effect control and ±100 the full control effect; nearly all actives have a fitted effect of over 60% in size
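Inhibition is scored as reduced AlphaScreen emission. The BAZ2B/b-H3(5-23)K14Ac complex (50 nM each) in PBS pH 7.4, 0.01% Tween-20 meets compound (up to 110 uM) for 30 min at RT before bead addition.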
JMJD2A Tudor = inhibitors of human JMJD2A Tudor domain. hit rate 4.4% among 390,000. AID 504339. Potency, µM (series often up to 114 µM), without a hit: at the top dose activity change, negative = inhibition, actives largely listed as inhibitors. O75164. AlphaScreen JMJD2A-Tudor / H3K4me3 peptide binding; further: on the % scale 0 is the no-effect control and ±100 the full control effect; nearly all actives have a fitted effect of over 50% in size
L3MBTL1 inh = blocks human L3MBTL1; Q9Y468; hit rate 0.66% among 230,000; AlphaScreen L3MBTL1–H3K9me1 peptide binding; Potency, µM (titrated, usually from 57.1 µM), inactives show top-dose activity, negative = inhibition, most hits filed as inhibitors; AID 485360; further: on the % scale 0 is the no-effect control and ±100 the full control effect; nearly all actives have a fitted effect of over 60% in size
Target sequence (Q9Y468 whole entry, looked up): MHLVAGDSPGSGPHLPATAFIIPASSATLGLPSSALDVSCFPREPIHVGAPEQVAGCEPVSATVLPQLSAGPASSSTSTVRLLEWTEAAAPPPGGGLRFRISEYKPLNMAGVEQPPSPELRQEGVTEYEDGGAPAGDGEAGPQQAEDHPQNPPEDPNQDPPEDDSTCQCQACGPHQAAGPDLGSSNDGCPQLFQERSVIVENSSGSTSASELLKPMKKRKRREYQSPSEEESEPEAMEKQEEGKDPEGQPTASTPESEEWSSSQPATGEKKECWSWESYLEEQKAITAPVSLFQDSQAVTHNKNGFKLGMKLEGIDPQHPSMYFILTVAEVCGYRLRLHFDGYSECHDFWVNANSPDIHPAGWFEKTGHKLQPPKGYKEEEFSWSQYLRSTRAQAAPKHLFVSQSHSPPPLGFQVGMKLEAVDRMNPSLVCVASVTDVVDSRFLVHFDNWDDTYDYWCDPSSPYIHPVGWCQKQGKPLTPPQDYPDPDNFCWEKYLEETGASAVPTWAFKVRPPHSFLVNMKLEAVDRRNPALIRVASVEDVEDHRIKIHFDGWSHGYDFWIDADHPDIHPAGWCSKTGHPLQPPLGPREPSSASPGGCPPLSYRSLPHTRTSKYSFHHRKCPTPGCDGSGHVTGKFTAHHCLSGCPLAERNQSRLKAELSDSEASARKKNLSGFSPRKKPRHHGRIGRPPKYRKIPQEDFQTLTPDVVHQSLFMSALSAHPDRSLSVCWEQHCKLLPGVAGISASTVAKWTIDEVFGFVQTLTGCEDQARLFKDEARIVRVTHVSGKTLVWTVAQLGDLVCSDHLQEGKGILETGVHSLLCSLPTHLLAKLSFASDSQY
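AlphaScreen assay: L3MBTL1 (50 nM final) was preincubated 30 min at room temperature with biotinylated H3(1-15)K9me1 peptide (75 nM final), then 30 min with library compounds; streptavidin donor and nickel chelate acceptor beads (10 ug/mL final) added, 30 min dark.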
* hit, by the source's call; ? = inconclusive; . = no result given; ! = a repeat was not active; [ ] = dose if it differs, or a comment. Hits are enriched below; roughly 12% of the tested compounds scored in any of these assays. The call rests on the fitted dose curve; in most records, active means well fitted curve in the direction sought with a large enough effect; inconclusive means small, poorly fitted or top-dose-only effect, or another doubt; inactive means no such curve, though single readings can be large; an effect the other way counts as inactive or inconclusive. Potency means the concentration at half of the fitted maximal effect.

SMILES	G9a inh	HP1b chromo inh	Sfp inh	BAZ2B inh	JMJD2A Tudor	L3MBTL1 inh
CC(C)CN1CC2(CCN(C(=O)Oc3ccccc3)CC2)C1	0%[12.7 µM]	.	-6%	.	.	.
Cc1ccc(C(=O)COC(=O)c2cccc(NC(=O)c3ccc(Br)cc3)c2)cc1	?	31%	.	1%	-13%	.
CCC(CC)c1nnc(NC(=O)CC(C)c2ccccc2)s1 (configuration not stated)	?	-14%	-17%	1%	-14%	5%
N#CC(C#N)=NNc1ccc(-n2ccc(C(F)(F)F)n2)cc1	32µM*	-18%	-4%	32µM*	?	.
O=P(c1ccccc1)(c1ccccc1)N1CC2(CC2)CC(O)(c2ccccc2)C1 (configuration not stated)	.	.	34%	.	.	.
COc1ccc(Cn2c(O)c(C=NCCCn3ccnc3)c(=O)[nH]c2=O)cc1	8%	48%	11%	-3%	-16%	6%
CCN(CC)c1ccc(N=Cc2c(O)n(-c3ccccc3)c(=O)[nH]c2=O)cc1	?	20%	50µM*	?	-5%	.
COc1ccc(CN2CCNCC2)cc1	?	32%	13%	-5%	-7%	14%
COc1ccc(OC)c(C2=NOC(C(=O)N3CCC4(CC3)OCCO4)C2)c1 (configuration not stated)	-2%[12.7 µM]	-1%	1%	7%	25µM*	0%
CCC(=O)Oc1ccc2c(c1)CCC1C2CC[C@]2(C)C(OC(=O)CC)CCC12 (some centres not stated)	?	.	-9%	.	.	.
C/C(=C\[C@@H](N)C(=O)O)CP(=O)(O)O	.	.	12%	.	.	.
CC(Oc1ccc(Br)cc1)C(=O)N(Cc1nc(-c2ccccc2)no1)C(C)C (configuration not stated)	-5%[59 µM]	47%	.	14%	16%	.
O=C(O)[C@@H]1C[C@H]2C[C@@H](CP(=O)(O)O)CC[C@H]2CN1	.	46%	-5%	.	10%	.
N#CC(C#N)=Cc1cc(O)c(O)c(O)c1	8.9µM*	.	50µM*	.	.	.
C[C@@H]1O[C@@H](O[C@H]2CC[C@@H](O[C@H]3[C@H](O)C[C@H](c4ccc5c(c4O)C(=O)C4=C(C5=O)[C@@]5(O)C(=O)C[C@](C)(O[C@H]6CC[C@H](O[C@H]7C=CC(=O)[C@H](C)O7)[C@H](C)O6)C[C@@]5(O)C=C4)O[C@@H]3C)O[C@H]2C)C=CC1=O	.	.	5µM*	.	.	.
C[C@]12CC[C@@H](O)CC1CCC1C2CC[C@]2(C)C(=O)CC[C@@H]12 (some centres not stated)	31%[12.7 µM]	.	.	.	.	.
Nc1c(C(=O)Nc2ccc(Cl)cc2)sc2nc3c(cc12)N1CCC3CC1	-46%[59 µM]	42%	.	-2%	-2%	.
COc1ccc(N2CCN(Cc3nc4ccccc4[nH]3)CC2)cc1	32µM*	16%	16%	-26%	-34%	.
Nc1ncnc2c1ncn2[C@@H]1O[C@H](COP(=O)(O)OP(=O)(O)OP(=O)(O)O)[C@H]2OC3(O[C@H]21)C([N+](=O)[O-])=CC(=[N+]([O-])[O-])C=C3[N+](=O)[O-] (some centres not stated)	26%[59 µM]	.	8.9µM*	.	.	.
C[N+]1(CC(O)c2ccccc2)CCCCCC1 (configuration not stated)	50µM*	9%	13%	79µM*	-4%	2%
Cc1ccc(-n2c(O)c(/C=C/C=Nc3ccccc3)c(=O)[nH]c2=O)cc1	?	35%	3%	-4%	-28%	-4%
O=C(N/N=C/c1c(O)n(Cc2ccco2)c(=O)[nH]c1=O)c1ccccc1	.	27%	?	79µM*	79µM*	.
CC(=O)OC1CC(OC(C)=O)[C@]2(C)C(CC(OC(C)=O)[C@]3(C)C2CC[C@@]2(C)C(c4ccoc4)C(=O)C4O[C@]432)C1(C)C (some centres not stated)	-41%[2.33 µM]	.	17%	.	.	.
CCc1nnc(NS(=O)(=O)c2ccc(N=Cc3c(O)n(-c4ccc(Cl)cc4)c(=O)[nH]c3=O)cc2)s1	?	-3%	13%	-14%	35µM*	12%
C[C@@]12CC(c3ccoc3)OC(=O)C1CC[C@@]1(C)C2C2C=C[C@@]1(O)C(=O)O2 (some centres not stated)	.	.	15%	.	.	.
SMILES	G9a inh	HP1b chromo inh	Sfp inh	BAZ2B inh	JMJD2A Tudor	L3MBTL1 inh
COC(=O)[C@H]1[C@@H](c2ccccc2)[C@@]2(c3ccccc3)Oc3ccccc3[C@@]1(O)[C@@H]2O	.	.	6%	.	.	.
CC(C)(C)[C@]1(O)C[C@@H]2OC(=O)CC23C(=O)O[C@@H]2OC(=O)[C@H](O)C231 (some centres not stated)	29%[59 µM]	.	15%	.	.	.
CC1=C[C@@H]2c3cccc4[nH]cc(c34)C[C@H]2N(C)C1	45µM*	1%[57 µM]	-4%	-26%	-23%	.
CC[n+]1c(/C=C/C=C/c2ccc(N(C)C)cc2)sc2ccccc21	40µM*	?	?	35µM*	50µM*	?
Cc1ccc(C(O)P(=O)(OCCC(C)C)c2ccc(N(C)C)cc2)cc1 (configuration not stated)	7%[2.33 µM]	13%	-3%	?	-23%	.
COc1ccc2[nH]c(C)c(CCNCc3cccnc3)c2c1	?	?	.	20µM*	7.1µM*	-11%
Cc1ccc(-n2nc3ccc(NC(=O)COc4ccccc4C)cc3n2)cc1	25%[59 µM]	38%	.	-2%	-9%	.
C[N+]12CCC(CC1)C(C#N)(N1CCOCC1)C2 (configuration not stated)	50µM*	21%	9%	1%	?	5%
CCOC(=O)C1(c2ccccc2)Oc2ccccc2C(c2ccc(OC)cc2)=C1C(=O)OC (configuration not stated)	22µM*	30%	-8%	.	-18%	0%
Cn1c(O)c(/C=C2\C=c3ccccc3=NC2=O)c(=O)n(C)c1=O	40µM*	45%	45µM*	2%	4%	.
CCOc1ccc(CN(CCc2ccc3c(c2)OCO3)Cc2cccc(C)c2)cc1	0.89µM*	?	.	?	22µM*	.
Cc1ccc(S(=O)(=O)NCCC(=O)Nc2ccc(Cl)cc2C(=O)c2ccccc2)cc1	5%[59 µM]	22%	3%	-37%	-26%	-15%
O=c1[nH]c(=O)n(Cl)c(=O)n1Cl	18%[59 µM]	.	4%	.	.	.
CCOc1cccc(OCC)c2c(C)[n+](CC3CCCO3)c(C)c1-2 (configuration not stated)	?	-1%	56µM*	25µM*	35µM*	.
O=c1[nH]c2ccccc2n1CCCN1CCC(n2c(=O)[nH]c3cc(Cl)ccc32)CC1	21%[59 µM]	?	5%	-27%	-18%	-1%
Clc1ccc(N2CCN(Cc3ccccc3Cl)CC2)cc1	25µM*	?	-26%	?	4.5µM*	.
